JMJD2A Tudor inh = qHTS Assay for Inhibitors of JMJD2A-Tudor Domain | Lysine-specific demethylase 4A (Homo sapiens), O75164 | AlphaScreen JMJD2A-Tudor / H3K4me3 peptide binding | Potency, µM (series often up to 114 µM), hits mostly inhibitors | 390,000 compounds, 4.4% hits | AID 504339, 2011; further: nearly all actives have a fitted effect of over 50% in size
Target sequence (O75164 whole entry, looked up, the tested form may be a part): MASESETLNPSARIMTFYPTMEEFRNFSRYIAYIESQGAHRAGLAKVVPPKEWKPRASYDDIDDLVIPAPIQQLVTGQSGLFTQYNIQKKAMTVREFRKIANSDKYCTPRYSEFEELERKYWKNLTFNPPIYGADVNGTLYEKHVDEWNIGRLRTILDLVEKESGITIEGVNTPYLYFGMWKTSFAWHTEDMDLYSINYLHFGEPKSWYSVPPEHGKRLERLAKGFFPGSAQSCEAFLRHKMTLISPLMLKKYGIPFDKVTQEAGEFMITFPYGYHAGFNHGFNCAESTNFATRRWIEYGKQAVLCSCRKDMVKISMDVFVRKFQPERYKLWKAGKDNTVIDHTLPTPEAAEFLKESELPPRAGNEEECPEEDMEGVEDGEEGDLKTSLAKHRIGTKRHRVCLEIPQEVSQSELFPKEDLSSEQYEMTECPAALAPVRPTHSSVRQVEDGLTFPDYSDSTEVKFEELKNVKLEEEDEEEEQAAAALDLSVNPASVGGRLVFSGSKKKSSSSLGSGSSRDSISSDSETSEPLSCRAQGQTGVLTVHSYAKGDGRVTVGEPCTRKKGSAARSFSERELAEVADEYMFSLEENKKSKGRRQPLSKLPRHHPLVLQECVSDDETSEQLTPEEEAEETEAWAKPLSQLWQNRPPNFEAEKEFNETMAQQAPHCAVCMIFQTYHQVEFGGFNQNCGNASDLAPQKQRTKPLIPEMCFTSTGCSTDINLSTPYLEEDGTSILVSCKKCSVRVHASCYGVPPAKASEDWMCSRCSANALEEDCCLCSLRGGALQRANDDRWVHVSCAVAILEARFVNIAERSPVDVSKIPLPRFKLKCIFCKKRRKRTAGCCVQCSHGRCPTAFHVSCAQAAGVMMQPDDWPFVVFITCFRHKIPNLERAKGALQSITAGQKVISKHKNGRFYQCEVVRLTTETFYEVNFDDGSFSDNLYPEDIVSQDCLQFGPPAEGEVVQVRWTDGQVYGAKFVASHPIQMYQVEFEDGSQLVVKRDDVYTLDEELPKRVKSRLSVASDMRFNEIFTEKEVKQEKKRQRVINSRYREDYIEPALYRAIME
HP1b chromo inh = HTS for Inhibitors of HP1-beta Chromodomain Interactions with Methylated Histone Tails; Chromobox protein homolog 1 (Homo sapiens), P83916; AlphaScreen HP1-beta / biotin-H3K9me3 peptide binding; Potency, µM (series often up to 114 µM), actives largely listed as inhibitors; 390,000 compounds, 0.56% hits; further: nearly all actives have a fitted effect of over 70% in size
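AlphaScreen: HP1-beta (50 nM) preformed 30 min with biotin-H3(1-18)K9me3 peptide (50 nM) in PBS pH 7.4, 0.01% Tween-20. Compound added for 30 min at RT, then streptavidin donor/nickel chelate acceptor beads (10 ug/mL) for 30 min.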
BAZ2B inh = qHTS Assay for Inhibitors of BAZ2B | Bromodomain adjacent to zinc finger domain protein 2B (Homo sapiens), Q9UIF8 | AlphaScreen BAZ2B-H3K14Ac peptide displacement | Potency, µM (top dose mostly 114 µM), usual class: inhibitors | 360,000 compounds, 4.4% hits; further: nearly all actives have a fitted effect of over 60% in size
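In this displacement format the biotinylated H3(5-23) peptide acetylated at Lys14 serves as ligand at 50 nM, with BAZ2B at 50 nM in PBS pH 7.4 containing 0.01% Tween-20. Donor and acceptor beads are 10 ug/mL final.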
PLK1 PBD block = qHTS for Inhibitors of PLK1-PDB (polo-like kinase 1 - polo-box domain): Primary Screen. Plk1 PBD binding of FITC phosphopeptide, fluorescence polarization. Potency, µM, hits mostly inhibitors. 360,000 compounds, 2.8% hits; further: series mostly up to about 57 µM; nearly all actives have a fitted effect of over 65% in size
G9a inh = qHTS Assay for Inhibitors of Histone Lysine Methyltransferase G9a; Potency, µM (series often up to 102 µM), usual class: inhibitors; AID 504332, 2011; 350,000 compounds, 8.8% hits; Histone-lysine N-methyltransferase EHMT2 (Homo sapiens), Q96KQ7; G9a H3K9 monomethylation, AlphaScreen, 2 h; further: nearly all actives have a fitted effect of over 75% in size
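Step 1: enzyme (final 20 nM) with compound, 15 min RT. Step 2: substrate peptide 500 nM and SAM 20 uM, 2 h RT. Step 3: anti-H3K9me1 antibody and AlphaScreen beads, 10 min, then plate read.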
PI5P4K alpha inh = qHTS for Inhibitors of phosphatidylinositol 5-phosphate 4-kinase (PI5P4K) | Phosphatidylinositol 5-phosphate 4-kinase type-2 alpha (Homo sapiens), P48426 | PI5P4Kalpha enzyme, ADP-Glo luminescence, 60 min; active compounds read low | max response, % | 330,000 compounds, 1.2% hits; active means max response of -50% or lower; inconclusive means between -30% and -50%; inactive means -30% or higher; further: value at the top dose of about 77 µM
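Human PI5P4Kalpha with substrate in 0.038 M HEPES pH 7.4, 0.28 mM EGTA, 0.1% CHAPS, 5% DMSO; reaction started with 5 microM ATP (final), 60 min at room temperature. ADP formed read by ADP-Glo luminescence.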
Numbers stand for hits; n = inactive; u = inconclusive; x = not tested or not shown; [ ] = remark or other dose. Only some compounds are listed: those with a hit (about 12% of all), similar ones and a draw of the others. Unless noted, the call rests on the fitted dose curve; in most records, active means well fitted curve in the direction sought with a large enough effect; inconclusive means small, poorly fitted or top-dose-only effect, or another doubt; inactive means no such curve, though single readings can be large; an effect the other way counts as inactive or inconclusive.

SMILES | JMJD2A Tudor inh | HP1b chromo inh | BAZ2B inh | PLK1 PBD block | G9a inh | PI5P4K alpha inh
C=CCSc1nc(=O)n2ccc(C)cc2n1 | n | n | n | n | n | u
C[C@H]1CC2C3CCC4=CC(=O)C=C[C@]4(C)[C@@]3(Cl)[C@@H](O)C[C@]2(C)[C@@]1(O)C(=O)CO (stereo not given in full) | x | x | x | x | n | x
COc1ccc(C2Nc3ccccc3C(=O)N2Cc2ccccc2)cc1COc1ccc(Cl)cc1Cl (stereo not given) | x | x | n | x | n[12.7 µM] | x
Cc1ccccc1CN1C(=O)c2ccccc2Sc2ccc(C(=O)NC3CCCC3)cc21 | n | n | n | x | n | x
COc1ccc(CCNC(=O)CSc2nc3ccccc3nc2Cc2ccc(C)cc2)cc1OC | n | n | n | x | n | x
Cc1nc2c3cc(F)ccc3n(Cc3ccccc3F)c2s1 | n | n | 50µM | u | n | n
Cc1cccc(Nc2ccccc2)c1 | n | n | n | n | n[12.7 µM] | n
COc1ccc(C(=O)C[n+]2cc(Br)cc3ccccc32)cc1[N+](=O)[O-] | 79µM | n | n | u | 35µM | n
CCCS(=O)(=O)c1nc(S(=O)(=O)c2ccc(C)cc2)c(N2CC(C)OC(C)C2)s1 (stereo not given) | n | n | n | n | 50µM | n
COc1cc2c(cc1OC)CN(c1nc(CN3CCOCC3)nc3sc4c(c13)CCCC4)CC2 | 50µM | u | 45µM | n | 45µM | n
CCn1ccnc1CN(C)C(=O)c1cc(COc2ccc(OC)c3ccccc23)on1 | 50.1µM | u | n | n | n | n
CCOc1ccc(NC(=O)CS(=O)(=O)Cc2nc(-c3ccc(C)cc3)oc2C)cc1 | n | n | n | x | n | x
N#CC1=C2SCN(Cc3ccco3)CN2C(=O)CC1c1cccc2ccccc12 (stereo not given) | 56.2µM | u | u | 23.8µM | 0.891µM | -59.8
Cc1ccc(NC(=O)c2cc3c(=O)n(Cc4cccnc4)ccc3nc2C)cc1F | n | n | n | x | n | x
COc1cccc(/C=N/NC(=O)c2[nH]nc3c2CCc2ccccc2-3)c1 | n | n | n | n | n | n
CCN(CC)c1nc2c3c(nc4c(c3c1C#N)CC(=O)N4c1ccc(Cl)cc1)NC(C)=N2 | n | n | n | n | 35µM | u
CC(CCc1ccccc1)NS(=O)(=O)c1ccccc1 (stereo not given) | n | n | n | n | n | n
COC(=O)c1c(NC(=O)C2CC=CCC2C(=O)O)sc(C(N)=O)c1C (stereo not given) | n | n | n | n | 18µM | n
O=C(CNC(=O)c1cccc(F)c1)OCC(=O)N1CCCCC1 | n | n | n | n | 16µM | n
O=C(Nc1nnc([C@@H]2C[C@H](O)[C@@H](CO)O2)s1)Nc1ccc(F)cc1F | x | x | x | n | x | n
Clc1ccc(-c2nnc3sc(-c4ccc(Br)o4)nn23)c(Cl)c1 | n | n | n | n | n[2.33 µM] | n
CC(C)C[C@H]1CNC(=S)N1CC1CCN(CCCC2CCCC2)CC1 | n | n | x | n | x | n
CC(C)c1ccc(S(=O)(=O)/N=C2/C=C(Sc3ncn[nH]3)C(=O)c3ccccc32)cc1 | 7.08µM | 17.8µM | 44.7µM | 1.5µM | 1.58µM | -78.6
CN1CCN(c2ccc(NC(=S)NC(=O)c3cccc4c(Br)cccc34)cc2)CC1 | n | n | u | n | 6.3µM | n
NC(=O)N/N=C/c1ccc([N+](=O)[O-])o1 | n | n | n | n | n | n
SMILES | JMJD2A Tudor inh | HP1b chromo inh | BAZ2B inh | PLK1 PBD block | G9a inh | PI5P4K alpha inh
CC(C)C[C@@H](CN)NC(=O)c1nc[nH]c1C(=O)N[C@@H](C)C(=O)CNC[C@H](C)NC(=O)c1nc[nH]c1C(=O)N[C@@H](Cc1ccccc1)C(=O)O | 79µM | n | x | n | x | n
O=C(O)c1c[nH]c2cc(C(F)(F)F)ccc2c1=O | n | n | 50µM | n | n[0.501 µM] | n
COc1ccc(Nc2c(-c3ccccn3)nc3ccc(Cl)cn23)cc1 | u | n | 1.6µM | x | n | x
CCCCCCC(C)n1[nH]c(=O)c2c(C)cc(C)nc21 (stereo not given) | n | n | n | n | n | n
CC1CCCCC1NC(=O)Cn1cnc2sccc2c1=O (stereo not given) | n | n | n | n | u | n
CCC(=O)NC(c1ccc(OC)cc1)c1c(O)ccc2ccccc12 (stereo not given) | n | n | n | n | u | n
CCCCNC(=O)C1CCN(Cc2ccc(OCc3ccccc3)cc2)CC1 | 3.55µM | u | u | n | 11.2µM | n
COc1ccc(N=C2S/C(=C\c3ccc(OCC(=O)O)cc3)C(=O)N2CCc2c[nH]c3ccccc23)cc1 | 8.9µM | 18µM | 14µM | u | n | -57
COc1ccc(NCC(=O)N/N=C/c2cc([N+](=O)[O-])ccc2N2CCCC2)cc1 | u | u | u | 13µM | 8.9µM | u
O=C(CSc1nncn1-c1ccccc1)NC1CCCCC1 | n | n | n | n | n | n
O=[N+]([O-])c1ccc2c(c1)[nH]c(=S)n2-c1ccccc1 | u | n | u | 6µM | 3.2µM | n
Cc1cccc(C(=O)NCc2nnc(SCC(=O)Nc3ccccc3F)n2-c2ccccc2)c1 | n | n | n | x | n | x
Cc1cc(N)c2ccccc2[n+]1CCCCCCCCCCCCCC[n+]1c(C)cc(N)c2ccccc21 | x | x | x | x | 0.4µM | x
N#C/C(=C\c1cc(Br)c(O)c(Br)c1)c1nc2ccccc2c(=O)[nH]1 | u | n | u | x | n | x
Cc1ccc(NCN2C(=O)C3C4C=CC(C4)C3C2=O)cc1 (stereo not given) | 17.8µM | n | n | 3.36µM | n | u
S=c1[nH]nc(-c2ccc(Cl)cc2)n1Cc1ccccc1 | u | n | n | n | 1.41µM | x
Cc1ccc([C@@H]2[C@@H]3C(=O)N(C)C(=O)[C@@H]3[C@]3(C)C(=O)N(CCO)CC(=O)N23)o1 | n | n | n | n | 45µM | n
O=C(Cc1cccs1)NC1C(=O)N2C(C(=O)[O-])=C(C[n+]3ccccc3)CSC12 (stereo not given) | x | x | x | x | n[2.33 µM] | x
CC(C)(C)c1ccc(C(=O)N2CCN(S(=O)(=O)c3ccc(Br)s3)CC2)cc1 | n | n | n | n | n[12.7 µM] | n
Cc1cccc(C(CC(=O)NCc2ccco2)c2ccccc2)c1O (stereo not given) | n | n | u | n | 45µM | n
COc1cc2nc(C)sc2cc1SC | u | u | n | 24µM | n | n
COc1ccc2c(c1)Cc1sc(NC(=O)c3cccnc3)nc1-2 | n[11.4 µM] | n | n | n | 44.7µM | n

Compound activity deposited in PubChem by National Center for Advancing Translational Sciences (NCATS).
